# Bioassay records: PubChem, National Center for Advancing Translational Sciences (NCATS)
# uPA generation – qHTS for Inhibitors of Cell Surface uPA Generation | cell surface uPA generation assay, qHTS | Potency, µM (highest dose often 38.3 µM), inactives show at the highest dose activity change, negative = inhibition, usual class: inhibitors | 330,000 compounds, 0.31% hits | AID 540303, 2011; active = well fitted inhibition curve with a large enough effect; inconclusive = small, poorly fitted or top-dose-only effect; inactive = no such curve, though single readings can be large or run the other way; tested in mouse RAW 264.7 cells; also: potency is read from the fitted curve at half-maximal effect; % is scaled to controls: 0 for no effect and ±100 for the full control effect; nearly all actives have a fitted effect of over 55% in size
# miR-21 reporter – qHTS Assay for Modulators of miRNAs and/orActivators of miR-21; HeLa miR-21 FLuc reporter, luciferase, 48 h; Potency, µM (highest dose often 38.3 µM), inactives show at the top dose activity change, positive = activation, usual class: activators; 340,000 tested, under 10 active; AID 2288, 2010;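 also: % of control where 0% means no effect; miR-21 action dims this reporter so a rising signal means less miR-21 action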
#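 Using DMEM plus 10% FBS, HeLa miR-21-FLuc cells are incubated with test compounds (final up to about 40uM) for 48 hours; firefly luciferase signal is then imaged following reagent-mediated lysis.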
# TDP1 inh – qHTS Assay for Inhibitors of Tyrosyl-DNA Phosphodiesterase (TDP1); Potency, µM (top dose mostly 130 µM), for inactives: top-dose activity change, negative = inhibition, most hits filed as inhibitors; recombinant TDP1, AlphaScreen DNA substrate cleavage; 350,000 compounds, 0.28% hits; also: potency is read from the fitted curve at half-maximal effect; % is scaled to controls: 0 for no effect and ±100 for the full control effect; nearly all actives have a fitted effect of over 40% in size
# Target sequence (Q9NUW8 whole entry, looked up): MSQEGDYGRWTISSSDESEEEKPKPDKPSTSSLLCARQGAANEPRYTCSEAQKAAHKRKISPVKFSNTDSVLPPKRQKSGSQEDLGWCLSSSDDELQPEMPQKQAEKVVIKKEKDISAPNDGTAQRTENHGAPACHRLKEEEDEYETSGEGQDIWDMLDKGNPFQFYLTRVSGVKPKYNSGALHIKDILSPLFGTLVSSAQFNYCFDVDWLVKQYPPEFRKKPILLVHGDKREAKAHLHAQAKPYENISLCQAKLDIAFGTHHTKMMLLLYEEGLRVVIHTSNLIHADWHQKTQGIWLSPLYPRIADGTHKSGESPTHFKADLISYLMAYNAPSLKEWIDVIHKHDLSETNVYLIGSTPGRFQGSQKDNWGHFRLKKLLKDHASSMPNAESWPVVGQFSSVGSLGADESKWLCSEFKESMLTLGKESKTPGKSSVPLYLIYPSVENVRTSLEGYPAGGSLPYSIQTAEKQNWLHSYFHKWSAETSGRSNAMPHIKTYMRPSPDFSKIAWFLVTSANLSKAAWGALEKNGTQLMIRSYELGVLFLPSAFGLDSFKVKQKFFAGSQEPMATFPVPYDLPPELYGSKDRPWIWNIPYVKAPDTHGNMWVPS
#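 Steps: enzyme plus compound, 15 min RT; add biotin/phosphotyrosine-FITC oligonucleotide (15 nM final), react 5 min; add donor/acceptor beads (10 ug/ml final), 10 min; read AlphaScreen. Tdp1 at 1 nM final.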
# DT40 TDP1 CPT – qHTS for Inhibitors of human tyrosyl-DNA phosphodiesterase 1 (TDP1): qHTS in cells in presence of CPT | chicken DT40 Tdp1-/-;hTDP1 cells + 20 nM CPT, ATP luminescence, 48 h | Potency, µM (top dose mostly 46.2 µM), inactives show at the highest dose activity change, negative = growth inhibition, actives largely listed as inhibitors | 420,000 compounds, 12% hits | AID 686979, 2013; also: potency is read from the fitted curve at half-maximal effect; % is scaled to controls: 0 for no effect and ±100 for the full control effect; nearly all actives have a fitted effect of over 55% in size
#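 Cell growth measured by CellTiter-Glo luminescence after a minimum 48 h, 37 C compound exposure with 20 nM CPT in Tdp1-knockout DT40 cells stably expressing hTDP1, seeded 400/well; qHTS titration format.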
# TDP1 cell noCPT – qHTS for Inhibitors of human tyrosyl-DNA phosphodiesterase 1 (TDP1): qHTS in cells in absence of CPT; Potency, µM (highest dose often 46.2 µM), for inactives: top-dose activity change, negative = growth inhibition, actives largely listed as inhibitors; DT40 Tdp1-/- hTDP1 cells, no CPT, ATP luminescence, 48 h; 420,000 compounds, 15% hits; also: potency is read from the fitted curve at half-maximal effect; % is scaled to controls: 0 for no effect and ±100 for the full control effect; nearly all actives have a fitted effect of over 55% in size
#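 Growth kinetics read by CellTiter-Glo luminescence after ≥48 hr at 37 °C. Cells: DT40 Tdp1-/- stably carrying human TDP1, 400 per well, compound exposure in the absence of CPT (DMSO vehicle).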
# The depositor's hits bear a star; ? = inconclusive; nt = not tested or not shown; [ ] = dose if it differs, or a comment. Compounds with a hit are over-represented: about 16% of the library has one in this group of screens. Unless noted, calls follow the shape of the dose curve; as a rule, active = well fitted curve in the direction sought with a large enough effect; inconclusive = small, poorly fitted or top-dose-only effect, or another doubt; inactive = no such curve, though single readings can be large; an effect the other way counts as inactive or inconclusive.
SMILES,uPA generation,miR-21 reporter,TDP1 inh,DT40 TDP1 CPT,TDP1 cell noCPT
Cc1c(OC(C)C(=O)NCC(O)c2ccccc2)ccc2c3c(c(=O)oc12)CCCC3 (centres undefined),-15%,8%,2%,23µM*,?
O=[N+]([O-])c1ccc(N2CCN(c3cccc(Cl)c3)CC2)cn1,2%,3%,2%,?,?
COCCCNC(=O)c1c(N)n(/N=C/c2cccs2)c2nc3ccccc3nc12,6%,-3%,0%,18µM*,?
N#Cc1ccc(C(=O)NCc2ccc3c(c2)CCN3C(=O)c2ccc(F)cc2)cc1,nt,?,1%,?,23µM*
Cc1cccc(/C=N/NC(=O)CC(=O)NCCc2ccccc2)c1,-1%,nt,nt,1%,?
CS(=O)(=O)N1CCC(c2noc(-c3ccc(C(F)(F)F)cc3)n2)CC1,5%,-2%,8%,9.2µM*,10µM*
Cc1ccc(N2CCN(C(=O)c3cc(-c4ccc(F)cc4)[nH]c3C)CC2C)cc1 (centres undefined),9%,20%,nt,?,21µM*
COc1cc(/C=C(\C#N)c2nc3ccccc3[nH]2)c([N+](=O)[O-])cc1OCc1ccccc1,2%,-5%,12%,23µM*,18µM*
Cc1ccc(NC(=O)COC(=O)c2ccccc2-c2nc3ccccc3s2)c(C)c1,3%,-4%,4%,?,?
COc1ccc(-c2cnc3c(NC=O)cc(-c4ccc(F)cc4)cn23)cc1OC,nt,nt,nt,0.0058µM*,0.013µM*
COC(=O)c1ccc(NS(=O)(=O)c2cc(-c3cc(C)no3)ccc2OC)cc1,?,20%,3%,3.7µM*,2.9µM*
Cc1nc(NCCc2ccc(F)cc2)c2nnn(Cc3ccccc3)c2n1,0%,0%,nt,0%,0%
COc1cc(NS(=O)(=O)c2ccc(NC(=O)/C=C/C(=O)O)cc2)nc(OC)n1,4%,0%,nt,4%,8%
CCN1CCN(c2ncnc3c2cnn3-c2cc(Cl)ccc2C)CC1,nt,0%,8%,?,?
Cc1cc(/C=C(\C#N)C(=O)OCC#N)c(C)n1CC(C)C,2%,-6%,0%,?,-23%
CCc1cc2c(=O)c(-c3nc4ccccc4n3C)c(C)oc2c(CN2CCCCC2)c1O,-4%,0%,2%,26µM*,?
Cc1cc(C)cc(NC(=S)/C(=C(\[O-])c2ccc(Cl)cc2Cl)[n+]2ccc(C(C)(C)C)cc2)c1,11%,-6%,nt,-20%,-19%
Cc1cc(C(=O)NC2CCCCCCC2)ccc1[N+](=O)[O-],-7%,nt,nt,?,?
Cc1cccc(C)c1NC1=C(Cl)C(=O)OC1OC(C)C (centres undefined),-5%,-9%,0%,-9%,-30%
Cc1[nH]n(-c2ccccc2)c(=O)c1C(c1ccccc1[N+](=O)[O-])C(C#N)C#N (centres undefined),14%,0%,nt,?,?
Cc1nc2c(ccc3nc(NC(=O)c4ccc5c(c4)OCCO5)sc32)s1,-27%,15%,nt,16µM*,18µM*
CCOc1ccc(CCNC(=O)NCc2noc3ccc(C)cc23)cc1,nt,-1%,3%,-24%,?
COc1ccc(N(C)C(=O)Cc2c(C(=O)O)[nH]c3ccccc23)c(OC)c1,-2%,19%,3%,1%,-27%
COc1ccc(CNc2nc3ccccc3n2CCN2CCOCC2)cc1,5%,-12%,2%[56.1 µM],-21%,21µM*
Cc1nn(C(C)C(=O)NC2CCC(C)CC2)c(=O)c2cc3sccc3n12 (centres undefined),nt,-14%,1%,15µM*,?
SMILES,uPA generation,miR-21 reporter,TDP1 inh,DT40 TDP1 CPT,TDP1 cell noCPT
O=c1[nH]c(COc2ccccc2)nc2ccccc12,?,-13%,nt,21µM*,?
CC(C(=O)NCC1CCCCC1)N(C)Cc1ccc(Cl)cc1 (centres undefined),-2%,3%,5%,?,18µM*
C/C(=N\NC(=O)c1c[nH]c2ccccc12)c1ccc(C)s1,0%,-47%,0%,3%,12%
Cc1ccc2cc(CN(C(=O)c3ccco3)c3ccccc3C)c(=O)[nH]c2c1,10%,-4%,1%,?,21µM*
CCc1ccccc1NC(=O)CSc1nc2n[nH]c(C)c2c(=N)n1-c1ccc(OC)cc1,-7%,-2%,0%,9.2µM*,8.2µM*
CC1CC(C)CN(c2ncc3c(n2)CC(c2ccc(Cl)cc2)CC3=O)C1 (centres undefined),nt,-4%,3%,?,8.2µM*
CN(C)C(CNC(=O)c1ccc(NS(=O)(=O)c2ccc3[nH]c(=O)[nH]c3c2)cc1)c1ccccc1 (centres undefined),1%,nt,0%,-24%,?
COc1cc(C(=O)Oc2c(OC)cc(C(=S)N3CCOCC3)cc2OC)cc(OC)c1OC,-15%,0%,nt,-2%,0%
COc1cc(NC(=O)CN2CCN(c3ccccc3O)CC2)c(C)cc1[N+](=O)[O-],7%,6%,8%,12µM*,?
COc1ccccc1NC(=O)Nc1nc(C(N)CC(C)C)cs1 (centres undefined),nt,nt,nt,2.6µM*,0.26µM*
COc1cc2c(cc1OC)C(C)N(C(=O)c1cc3c(C)cc(C)cc3[nH]1)CC2 (centres undefined),-16%,22%,9%,16µM*,16µM*
Cn1c(Cc2ccc(Cl)cc2)nnc1SCC(=O)NC1CC1,1%,-5%,2%,2%,1%
Cc1ccc(N2CCN(S(=O)(=O)c3cc(C(=O)Nc4cc(Cl)cc(Cl)c4)ccc3F)CC2C)cc1 (centres undefined),nt,29%,8%,?,16µM*
Cc1[nH]n(C(N)=S)c(=O)c1N=Nc1ccc(Br)cc1,6%,-52%,nt,23µM*,16µM*
O=[N+]([O-])c1ccc(N=NN(CCO)CCO)cc1,6%,3%,-5%,-14%,-8%
O=C(Nc1ccc(N2CCOCC2)cc1)c1ccc(Cl)c(S(=O)(=O)N2CCCCC2)c1,-8%,nt,1%,?,?
CC(C)OCCCn1c(=O)c2ccccc2n2c(CCC(=O)NC3CCN(Cc4ccccc4)CC3)nnc12,-5%,2%,0%,?,-25%
COC(=O)c1ccccc1NC(=O)C1CCCN(c2ncnc3onc(C)c23)C1 (centres undefined),nt,0%,-2%,?,?
Cc1ccc2oc(=O)n(CC(=O)N3CCOCC3)c2c1,3%,3%,6%,-11%,-16%
COCC1CCCCN1C(=O)c1ccc2oc(CCCc3ccccc3)nc2c1 (centres undefined),0%,-11%,4%,18µM*,23µM*
